Source: PubChem BioAssay (National Center for Advancing Translational Sciences (NCATS))
HT1080 IDH1KD tx: qHTS for induction of synthetic lethality in tumor cells producing 2HG: qHTS for the HT-1080-IDH1KD cell line; Potency, µM (highest dose often 46.1 µM), inactives show at the top dose activity, negative = toxicity, usual class: cytotoxic; 360,000 tested, 2% active; HT-1080 IDH1 knockdown viability, ATP luminescence, 48 h;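 also: potency is read from the fitted curve at half-maximal effect; 0% = DMSO wells and -100% = cell-free medium wells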
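Assay cells: HT-1080 with IDH1 knockdown, 750 per well, RPMI/5% FBS. Exposure: 48 h at 37 °C following 2 h pre-incubation. Read: CellTiter-Glo luminescence; fitted concentration-response, curve class assigned.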
HT1080NT lethal: qHTS for induction of synthetic lethality in tumor cells producing 2HG: qHTS for the HT-1080-NT fibrosarcoma cell line | HT-1080-NT fibrosarcoma viability, CellTiter-Glo ATP luminescence, 48 h | Potency, µM (doses to about 46.1 µM), without a hit: at the highest dose activity, negative = less viability, actives largely listed as cytotoxic | 360,000 tested, 1.6% active;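 also: NT is the 2HG producing partner of a matched IDH1 knockdown line; potency is read from the fitted curve at half-maximal effect; 0% = DMSO-treated cells and -100% = media-only wells without cells; nearly all actives have a fitted effect of over 55% in size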
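Compounds were tested in concentration-response format on HT-1080-NT cells for 48 hours at 37 degrees C. Cell viability came from CellTiter-Glo luminescence; curves were classified by r2, response magnitude and activity.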
DT40 TDP1 no CPT: qHTS for Inhibitors of human tyrosyl-DNA phosphodiesterase 1 (TDP1): qHTS in cells in absence of CPT. Potency, µM (series often up to 46.2 µM), inactives show at the highest dose activity change, negative = growth inhibition, most hits filed as inhibitors. DT40 Tdp1-/- hTDP1 cells, no CPT, ATP luminescence, 48 h. 420,000 tested, 15% active; also: potency is read from the fitted curve at half-maximal effect; nearly all actives have a fitted effect of over 55% in size
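Growth of hTDP1-complemented DT40 Tdp1-knockout cells is measured by ATP luminescence after at least 48 hr compound exposure at 37 °C, with DMSO substituting for the 20 nM CPT used in the parallel screen.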
TDP1 cell CPT: qHTS for Inhibitors of human tyrosyl-DNA phosphodiesterase 1 (TDP1): qHTS in cells in presence of CPT; chicken DT40 Tdp1-/-;hTDP1 cells + 20 nM CPT, ATP luminescence, 48 h; Potency, µM (doses to about 46.2 µM), without a hit: top-dose activity change, negative = growth inhibition, hits mostly inhibitors; 420,000 tested, 12% active; also: potency is read from the fitted curve at half-maximal effect; nearly all actives have a fitted effect of over 55% in size
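Chicken DT40 Tdp1-/- cells stably complemented with human TDP1 were seeded at 400 cells/well in medium containing 20 nM camptothecin, exposed to pin-transferred compounds, and grown at 37 °C for at least 48 hr. Viability was read as ATP luminescence.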
IL-1B inflam inh: qHTS for Inhibitors of Inflammasome Signaling: IL-1-beta AlphaLISA Primary Screen; THP-1 LPS/ATP IL-1B secretion, AlphaLISA, 16 h; stronger effect = lower value; activity change, % at 57.5 µM; 360,000 tested, 4.7% active; in the data active = activity change below about -50%; inconclusive = mostly about -30% to -49%
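THP-1 cells pretreated 1 hr with compounds (up to 57.5 uM final), then stimulated with LPS (250 ng/mL final) plus ATP (1.25 mM final); secreted IL-1B measured by AlphaLISA after 16 hr, decreased signal indicating inhibition.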
ALOX12 inh: Primary qHTS assay for inhibitors of human arachidonate 12S-lipoxygenase (ALOX12): Round 2. Polyunsaturated fatty acid lipoxygenase ALOX12 (Homo sapiens), P18054. purified 12hLO, xylenol orange hydroperoxide absorbance. Potency, µM (highest dose often 108 µM), inactives show at the highest dose activity change, negative = inhibition, usual class: inhibitors. 580,000 tested, 1.1% active; also: potency is read from the fitted curve at half-maximal effect
Target sequence (P18054 whole entry, looked up): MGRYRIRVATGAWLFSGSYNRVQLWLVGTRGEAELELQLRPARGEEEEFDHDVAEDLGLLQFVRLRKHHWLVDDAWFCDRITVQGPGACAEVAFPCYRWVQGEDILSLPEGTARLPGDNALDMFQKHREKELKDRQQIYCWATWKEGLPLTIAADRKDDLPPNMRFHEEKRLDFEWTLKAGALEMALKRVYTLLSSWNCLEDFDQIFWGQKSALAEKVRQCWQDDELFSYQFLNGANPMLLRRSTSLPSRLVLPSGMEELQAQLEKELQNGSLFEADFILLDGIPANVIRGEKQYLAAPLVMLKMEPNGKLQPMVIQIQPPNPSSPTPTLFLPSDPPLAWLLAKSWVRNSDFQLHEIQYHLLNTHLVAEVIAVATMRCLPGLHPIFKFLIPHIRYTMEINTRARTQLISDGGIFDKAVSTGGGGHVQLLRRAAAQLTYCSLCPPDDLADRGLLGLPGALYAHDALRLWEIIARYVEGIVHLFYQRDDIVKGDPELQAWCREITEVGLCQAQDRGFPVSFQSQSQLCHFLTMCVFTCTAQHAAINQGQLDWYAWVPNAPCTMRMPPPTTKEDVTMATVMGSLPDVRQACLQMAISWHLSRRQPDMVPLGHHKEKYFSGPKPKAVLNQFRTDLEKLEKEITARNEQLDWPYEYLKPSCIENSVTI
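Hydroperoxide product was detected by ferrous iron/xylenol orange as the 573 to 405 nm absorbance ratio. Arachidonic acid at 40 uM (final) was turned over for 30 min at room temperature by 150 nM human 12hLO, pH 7.0 Hepes buffer, after 15 min compound preincubation.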
The depositor's hits bear a star; [ ] = remark or other dose. The entries come from a sample that favours hits as a whole. Unless noted, calls follow the shape of the dose curve; as a rule, active = well fitted curve in the direction sought with a large enough effect; inconclusive = small, poorly fitted or top-dose-only effect, or another doubt; inactive = no such curve, though single readings can be large; an effect the other way counts as inactive or inconclusive. Unless noted, % is scaled to controls: 0 for no effect and ±100 for the full control effect.

`COc1ccc(-c2nc(SCC(=O)Nc3ccc4c(c3)OCO4)c(-c3ccc(OC)cc3)[nH]2)cc1` gave DT40 TDP1 no CPT -27%, TDP1 cell CPT -19% and ALOX12 inh -2%.
For COc1cc(N=c2ssnc2Cl)cc(OC)c1 the results were HT1080 IDH1KD tx -2%, HT1080NT lethal -21%, DT40 TDP1 no CPT 13µM*, TDP1 cell CPT 10µM*, IL-1B inflam inh inconclusive and ALOX12 inh inconclusive.
`O=C1C=C(c2ccc3[nH]ccc3c2)C[C@@H](c2ccc(F)cc2)C1` gave HT1080 IDH1KD tx -18%, HT1080NT lethal -3%, DT40 TDP1 no CPT inconclusive, TDP1 cell CPT 12µM*, IL-1B inflam inh -6 and ALOX12 inh inconclusive.
`COc1ccc(C(=O)N2CCC[C@H]2c2nc(-c3ccc(OC)c(OC)c3)no2)cc1F` gave ALOX12 inh 32%.
For O=c1oc2c(-c3cccc(F)c3)cc(O)cc2s1 the results were HT1080 IDH1KD tx -26%, HT1080NT lethal -2%, DT40 TDP1 no CPT inconclusive, TDP1 cell CPT inconclusive, IL-1B inflam inh 0 and ALOX12 inh 35µM*.
For O=C(NC1CCC(O)CC1)c1ccc2c(c1)-c1ccccc1C2 (centres undefined) the results were ALOX12 inh -38%.
Nc1cccc(CCc2nc3cc4ccccc4cc3[nH]2)c1 was read as HT1080 IDH1KD tx 10µM*, HT1080NT lethal inconclusive, DT40 TDP1 no CPT 4.1µM*, TDP1 cell CPT 3.3µM*, IL-1B inflam inh inconclusive and ALOX12 inh -12%.
`CCCC(NC(=O)c1ccc(Br)o1)c1nc2ccccc2[nH]1` (centres undefined) gave HT1080 IDH1KD tx 2%, HT1080NT lethal 5%, DT40 TDP1 no CPT inconclusive, TDP1 cell CPT 16µM*, IL-1B inflam inh -9 and ALOX12 inh 344%.
For O=C(CN1CCCC1)Nc1cccc(Cl)c1Cl the results were HT1080 IDH1KD tx 0%, HT1080NT lethal 4%, DT40 TDP1 no CPT -9%, TDP1 cell CPT 8%, IL-1B inflam inh 5 and ALOX12 inh -4%.
Screening O=[N+]([O-])c1nn(-c2ccc3c(c2)OCCO3)n(O)c1=NC1CCCCC1 returned HT1080 IDH1KD tx -18%, HT1080NT lethal -15%, DT40 TDP1 no CPT inconclusive, TDP1 cell CPT 21µM*, IL-1B inflam inh -25 and ALOX12 inh 4%.
For Cc1nn(C)c(Cl)c1NC(=O)OCc1ccc(Cl)cc1Cl the results were HT1080 IDH1KD tx -26%, HT1080NT lethal -2%, DT40 TDP1 no CPT 13µM*, TDP1 cell CPT 15µM*, IL-1B inflam inh -4 and ALOX12 inh -9%.
Screening CC(C)c1ccc(CN(C)C(=O)c2ccc(S(=O)(=O)NCc3ccco3)cc2)cc1 returned HT1080 IDH1KD tx -27%, HT1080NT lethal -15%, DT40 TDP1 no CPT 21µM*, TDP1 cell CPT 21µM*, IL-1B inflam inh 16 and ALOX12 inh 195%.
O=C(NCc1nc(-c2ccccc2)no1)c1ccc2c(c1)OCO2 was read as HT1080 IDH1KD tx -2%, HT1080NT lethal 6%, DT40 TDP1 no CPT -18%, TDP1 cell CPT -15%, IL-1B inflam inh 0 and ALOX12 inh 8%.
Screening CCCCC/C=C/C1=CC(=O)C[C@H](c2ccc(OC)c(OC)c2)C1 returned HT1080 IDH1KD tx -2%, HT1080NT lethal -4%, DT40 TDP1 no CPT 10µM*, TDP1 cell CPT 21µM*, IL-1B inflam inh -22 and ALOX12 inh -13%.
Screening CCCOC(=O)c1ccc(Oc2cn[nH]c2-c2ccc(OCC)cc2O)cc1 returned HT1080 IDH1KD tx inconclusive, HT1080NT lethal inconclusive, DT40 TDP1 no CPT inconclusive, TDP1 cell CPT inconclusive, IL-1B inflam inh -75* and ALOX12 inh 46%.
CCCNC(=O)Nc1nc2ccccc2s1 was read as HT1080 IDH1KD tx 0%, HT1080NT lethal 13%, DT40 TDP1 no CPT 4%, TDP1 cell CPT -25%, IL-1B inflam inh -17 and ALOX12 inh 4%.
`OCCOCCn1c(C2CCCN2c2nc(-c3ccc(F)cc3)cs2)nc2cc(C(F)(F)F)ccc21` (centres undefined) gave HT1080 IDH1KD tx -28%, HT1080NT lethal -11%, DT40 TDP1 no CPT inconclusive, TDP1 cell CPT 16µM*, IL-1B inflam inh -12 and ALOX12 inh -6%.
Cc1ccc(C)c(NC(=O)CN(C)C(=O)c2cccc(S(=O)(=O)N3CCCC3)c2)c1 was read as HT1080 IDH1KD tx -1%, HT1080NT lethal -4%, DT40 TDP1 no CPT -1%, TDP1 cell CPT 5%, IL-1B inflam inh 4 and ALOX12 inh -3%.
`O=C(CN1CCCCCC1)Nc1ccc(Oc2ccccc2)cc1` gave HT1080 IDH1KD tx inconclusive, HT1080NT lethal inconclusive, DT40 TDP1 no CPT inconclusive, TDP1 cell CPT 10%, IL-1B inflam inh inconclusive and ALOX12 inh -4%.
O=S(=O)(c1ccc(C2CCCCC2)cc1)N1CCCC1 was read as HT1080 IDH1KD tx 2%, HT1080NT lethal -1%, DT40 TDP1 no CPT inconclusive, TDP1 cell CPT inconclusive, IL-1B inflam inh -65* and ALOX12 inh 0%.
For CCCN1C(=O)C(Cc2nc3ccccc3c(=O)n2C)c2ccccc21 (centres undefined) the results were HT1080 IDH1KD tx 5%, HT1080NT lethal -1%, DT40 TDP1 no CPT inconclusive, TDP1 cell CPT inconclusive, IL-1B inflam inh 10 and ALOX12 inh 0%.
`O=C(CSc1nc(Nc2ccccc2)nc(N2CCOCC2)n1)Nc1cccc([N+](=O)[O-])c1` gave HT1080 IDH1KD tx -7%, HT1080NT lethal -11%, DT40 TDP1 no CPT inconclusive, TDP1 cell CPT inconclusive and IL-1B inflam inh inconclusive.
For Cc1ccc2[nH]c3c(=O)n(CC(=O)N(C)c4cc(Cl)ccc4C)ncc3c2c1 the results were DT40 TDP1 no CPT 15µM*, TDP1 cell CPT 18µM* and ALOX12 inh -26%.
For COc1cc(C2N=C(N)Nc3nc4ccccc4n32)ccc1OCCC(C)C (centres undefined) the results were DT40 TDP1 no CPT 18µM*, TDP1 cell CPT 23µM* and ALOX12 inh inconclusive.
Screening CN[C@H](C(=O)N[C@H]1C[C@@](O)(C(=O)N[C@@H](Cc2cccs2)C(N)=O)C[C@@H](O)[C@@H]1O)C(C)C returned ALOX12 inh 19%.
COc1ccc(/C=N/NC(=O)c2cccc([N+](=O)[O-])c2)cc1OS(=O)(=O)c1ccc(C)cc1 was read as HT1080 IDH1KD tx inconclusive, HT1080NT lethal inconclusive, DT40 TDP1 no CPT 2.6µM*, TDP1 cell CPT 4.1µM*, IL-1B inflam inh 16 and ALOX12 inh 0%.
For Clc1ccccc1/C=N/Nc1cc(N2CCOCC2)ncn1 the results were HT1080 IDH1KD tx 17%, HT1080NT lethal -1%, DT40 TDP1 no CPT 2%, TDP1 cell CPT 22%, IL-1B inflam inh -20 and ALOX12 inh 9%.
